# According to PubChem BioAssay (Tox21):
# Records with an inconclusive call do not appear. A call without a number means that no potency is given here. The source made the active and inactive calls. Unless noted, calls follow the shape of the dose curve; as a rule, active = well fitted curve in the direction sought with a large enough effect in the repeat runs; inconclusive = weak or mixed curves; inactive = no such curve, though single readings can be large; an effect the other way counts as inactive or inconclusive.
# Tests used:
# [1] = qHTS assay to identify small molecule antagonists of the retinoid acid receptor (RAR) signaling pathway - cell viability counter screen (AID 1159551); also: nearly all actives have a fitted effect of over 35% in size
# In short: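 Cells (C3RL4) are plated, incubated overnight, dosed with compound in DMSO, then given retinol at 1 uM final. After 6 h at 37 C, CellTiter-Glo is added and luminescence read following 30 min at room temperature.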
# [2] = target: Luciferin 4-monooxygenase (Photinus pyralis) (UniProt P08659); experiment: qHTS assay to identify small molecule inhibitors of firefly luciferase (AID 1224835); also: nearly all actives have a fitted effect of over 25% in size; also: potency is read from the fitted curve at half-maximal effect
# Luciferin 4-monooxygenase (Photinus pyralis), sequence (P08659 whole entry, looked up): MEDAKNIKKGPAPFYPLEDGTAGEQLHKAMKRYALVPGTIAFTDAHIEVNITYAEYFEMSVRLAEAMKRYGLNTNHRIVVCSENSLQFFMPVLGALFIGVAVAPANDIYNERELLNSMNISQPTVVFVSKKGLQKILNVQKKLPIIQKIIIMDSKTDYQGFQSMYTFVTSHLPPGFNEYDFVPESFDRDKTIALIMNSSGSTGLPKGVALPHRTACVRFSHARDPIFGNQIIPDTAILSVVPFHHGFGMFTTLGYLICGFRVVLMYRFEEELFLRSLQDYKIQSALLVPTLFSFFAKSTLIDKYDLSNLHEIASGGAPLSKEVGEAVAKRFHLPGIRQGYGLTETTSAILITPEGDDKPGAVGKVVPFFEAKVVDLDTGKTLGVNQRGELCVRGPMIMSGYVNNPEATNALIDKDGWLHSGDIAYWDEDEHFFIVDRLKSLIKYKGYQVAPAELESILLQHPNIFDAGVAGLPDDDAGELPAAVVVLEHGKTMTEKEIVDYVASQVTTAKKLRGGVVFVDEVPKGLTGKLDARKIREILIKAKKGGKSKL
# In short: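 Inhibition of purified Photinus luciferase is measured by luminescence. Substrate levels (D-luciferin, ATP) sit at their KM values. Each compound is tested in a concentration series.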
# [3] = qHTS assay to identify small molecule agonists of the constitutive androstane receptor (CAR) signaling pathway - cell viability counter screen (AID 1224836); also: series mostly up to about 92 µM; nearly all actives have a fitted effect of over 45% in size
# In short: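 Viability read-out: CellTiter-Fluor fluorescence after 23 h compound exposure at 37 C/5% CO2 in double-stable HepG2-CYP2B6-hCAR cells, with PK11195 present at 0.75 uM final; compounds tested in 15-point titration.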
# [4] = qHTS assay to identify small molecule antagonists of the constitutive androstane receptor (CAR) signaling pathway - cell viability counter screen (AID 1224837); also: series mostly up to about 92 µM; nearly all actives have a fitted effect of over 45% in size
# In short: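 Viability was measured with CellTiter-Fluor in a HepG2 line carrying stably transfected hCAR and a CYP2B6-2.2kb construct. Cells were exposed for 23 hr at 37 C to 15 compound concentrations with 50 nM CITCO as agonist.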
# [5] = target: Nuclear receptor subfamily 1 group I member 3 (Homo sapiens) (UniProt Q14994); experiment: qHTS assay to identify small molecule antagonists of the constitutive androstane receptor (CAR) signaling pathway (AID 1224838);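 also: HepG2 cells stably expressing hCAR with CYP2B6 luciferase reporter stimulated by CITCO; nearly all actives have a fitted effect of over 40% in size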; also: potency is read from the fitted curve at half-maximal effect
# Nuclear receptor subfamily 1 group I member 3 (Homo sapiens), sequence (Q14994 whole entry, looked up): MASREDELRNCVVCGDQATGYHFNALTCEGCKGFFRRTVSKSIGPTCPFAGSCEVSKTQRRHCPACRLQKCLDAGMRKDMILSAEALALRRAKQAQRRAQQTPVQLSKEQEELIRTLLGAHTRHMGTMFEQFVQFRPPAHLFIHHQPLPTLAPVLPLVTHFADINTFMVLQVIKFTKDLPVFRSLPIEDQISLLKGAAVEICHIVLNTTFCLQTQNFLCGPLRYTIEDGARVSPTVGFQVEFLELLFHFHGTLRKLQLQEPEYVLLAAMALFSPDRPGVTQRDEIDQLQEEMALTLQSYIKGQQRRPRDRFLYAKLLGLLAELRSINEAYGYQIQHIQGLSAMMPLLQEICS
# In short: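 Antagonist mode used CITCO at a final 50 nM to activate CAR in human hepatoma HepG2 cells carrying stable hCAR and a 2.2 kb CYP2B6 promoter-luciferase construct. Compounds were tested at 15 concentrations over 24 h, with luminescence as the end point.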
# [6] = target: Nuclear receptor subfamily 1 group I member 3 (Homo sapiens) (UniProt Q14994); experiment: qHTS assay to identify small molecule agonists of the constitutive androstane receptor (CAR) signaling pathway (AID 1224839); also: nearly all actives have a fitted effect of over 15% in size; also: potency is read from the fitted curve at half-maximal effect
# In short: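 Luminescence read-out (ONE-Glo, 30 min, room temperature) from double-stable HepG2-CYP2B6-hCAR cells exposed 24 h to 15-point compound series in presence of 0.75 uM PK11195 final.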
# [7] = qHTS assay to identify small molecule antagonists of the estrogen related receptor signaling pathway with the pleiotropic PPARgamma coactivator (PGC) from Tox21 10K library - cell viability counter screen (AID 1224840; active = well fitted cell-killing curve with a large enough effect in the repeat runs, not every such curve was filed as active; also: nearly all actives have a fitted effect of over 40% in size; also: potency is read from the fitted curve at half-maximal effect)
# In short: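 Multiplexed viability counter screen in the PGC/ERR cell line: cells treated with DMSO-dissolved compounds for 17.5 hours at 37 C, then viability measured as CellTiter-Fluor fluorescence.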
# [8] = qHTS assay to identify small molecule antagonists of the estrogen related receptor signaling pathway with the pleiotropic PPARgamma coactivator (PGC) from Tox21 10K library (AID 1224841; call rule not given here; also: actives are mostly falling curves and most rising ones were filed inactive; nearly all actives have a fitted effect of over 50% in size; also: potency is read from the fitted curve at half-maximal effect)
# In short: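 Steps: plate 2,000 PGC/ERR cells per well; incubate 6 h at 37 C with 5% CO2; transfer compounds from DMSO stocks by pin tool; incubate 18 h at 37 C; add One-Glo; measure luminescence 30 min later.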
# [9] = qHTS assay to identify small molecule agonists of the estrogen related receptor signaling pathway with the pleiotropic PPARgamma coactivator (PGC) from Tox21 10K library (AID 1224842); also: nearly all actives have a fitted effect of over 15% in size
# In short: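 Luminescence from One-Glo (30 min, room temperature) measured after PGC/ERR cells had 18 h at 37 C with pinned compound (23 nL in DMSO). Cells had been seeded at 2,000 per well and pre-incubated 6 h.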
# [10] = target: Thyrotropin receptor (Homo sapiens) (UniProt P16473); experiment: qHTS assay to identify small molecule agonists of the thyroid stimulating hormone receptor (TSHR) signaling pathway (AID 1224843; calls by dose curve; also: nearly all actives have a fitted effect of over 45% in size; also: potency is read from the fitted curve at half-maximal effect)
# Thyrotropin receptor (Homo sapiens), sequence (P16473 whole entry, looked up): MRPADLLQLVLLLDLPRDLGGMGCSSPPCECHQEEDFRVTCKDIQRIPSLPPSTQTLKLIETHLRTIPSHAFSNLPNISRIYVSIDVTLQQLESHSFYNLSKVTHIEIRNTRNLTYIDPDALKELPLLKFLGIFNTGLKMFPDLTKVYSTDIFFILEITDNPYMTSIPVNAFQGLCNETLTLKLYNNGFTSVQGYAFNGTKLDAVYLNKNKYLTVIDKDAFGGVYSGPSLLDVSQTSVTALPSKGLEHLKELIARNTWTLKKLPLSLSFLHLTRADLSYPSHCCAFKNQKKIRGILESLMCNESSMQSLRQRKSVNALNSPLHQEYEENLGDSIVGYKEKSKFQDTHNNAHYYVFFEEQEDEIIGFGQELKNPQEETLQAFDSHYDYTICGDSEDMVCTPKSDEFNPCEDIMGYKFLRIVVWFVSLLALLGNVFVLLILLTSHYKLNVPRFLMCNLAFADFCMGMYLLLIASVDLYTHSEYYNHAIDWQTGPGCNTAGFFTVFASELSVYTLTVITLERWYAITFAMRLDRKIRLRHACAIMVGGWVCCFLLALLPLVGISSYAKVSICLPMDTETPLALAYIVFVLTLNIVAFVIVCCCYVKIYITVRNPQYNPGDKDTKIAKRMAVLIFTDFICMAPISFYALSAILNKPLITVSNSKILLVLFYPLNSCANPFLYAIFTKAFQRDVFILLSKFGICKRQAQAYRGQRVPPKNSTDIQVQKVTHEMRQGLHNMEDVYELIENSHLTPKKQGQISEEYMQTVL
# In short: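 A cell-based cAMP HTRF format was run in TSHR-transfected HEK293 cells, 800 per well. Treatment: 30 min, room temperature. Detection: 1 h with labelled cAMP and anti-cAMP cryptate. Concentration-response over 15 points, three replicates.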
# [11] = qHTS assay to identify small molecule antagonists of the retinoic acid receptor (RAR) signaling pathway (AID 1159552; also: nearly all actives have a fitted effect of over 50% in size; also: potency is read from the fitted curve at half-maximal effect)
# In short: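 Luminescence from a RARE luciferase reporter in C3RL4 cells served as read-out. Cells received compounds together with 1 uM final retinol and incubated 6 hr at 37 C before detection reagent was added for 30 min at room temperature.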
# [12] = qHTS assay to identify small molecule agonists of the retinoic acid receptor (RAR) signaling pathway (AID 1159553); also: potency is read from the fitted curve at half-maximal effect
# In short: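 Seed C3RL4 reporter cells at 1,000 per well and incubate overnight at 37 C. Add compounds in DMSO, incubate 6 hr. Add luciferase reagent, wait 30 min at room temperature, read luminescence.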
# [13] = qHTS assay to identify small molecule antagonists of the estrogen related receptor (ERR) signaling pathway from Tox21 library - cell viability counter screen (AID 1224834); also: nearly all actives have a fitted effect of over 30% in size; also: potency is read from the fitted curve at half-maximal effect
# In short: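 ERR cells, 2,000/well; 6 h settle at 37 C/5% CO2; pin-tool compound transfer in DMSO; 17.5 h at 37 C; CellTiter-Fluor, 30 min; fluorescence intensity.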
# [14] = qHTS assay to identify small molecule agonists of the RXR signaling pathway - cell viability counter screen (AID 1159529); also: nearly all actives have a fitted effect of over 50% in size; also: potency is read from the fitted curve at half-maximal effect
# In short: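 Luminescence from CellTiter-Glo (30 min, RT) measured viability in the same wells as the beta-lactamase reporter readout. Cells: GeneBLAzer RXR-alpha HEK 293T, 2% charcoal-stripped FBS. Compound exposure 16 hr, 37 C.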
Compound,Potency [1],Potency [2],Potency [3],Potency [4],Potency [5],Potency [6],Potency [7],Potency [8],outcome [9],Potency [10],Potency [11],Potency [12],Potency [13],Potency [14]
CC1(C)C(=O)NC(=O)NC1=O,inactive,inactive,inactive,inactive,inactive,inactive,inactive,inactive,inactive,inactive,–,–,–,–
CC(=O)Nc1cc([As](=O)(O)O)ccc1O,–,inactive,inactive,inactive,inactive,–,inactive,inactive,–,inactive,inactive,inactive,inactive,–
CCOC(=O)CP(=O)(OCC)OCC,inactive,inactive,inactive,inactive,–,–,–,inactive,–,–,–,–,inactive,inactive
O=S(=O)(O)C(F)(F)C(F)(F)C(F)(F)C(F)(F)C(F)(F)C(F)(F)F,inactive,inactive,inactive,–,inactive,inactive,inactive,–,–,inactive,–,–,inactive,–
CC(C)(C)OC(=O)c1ncn2c1[C@@H]1CCCN1C(=O)c1c(Br)cccc1-2,inactive,inactive,inactive,inactive,–,inactive,inactive,–,inactive,inactive,inactive,inactive,–,–
N#CC(O)c1ccccc1 (centres undefined),inactive,inactive,inactive,inactive,inactive,–,inactive,–,–,inactive,–,–,inactive,inactive
CCOC(=O)N(C)C(=O)CSP(=S)(OCC)OCC,inactive,inactive,inactive,–,inactive,34.4 µM (active),inactive,–,–,–,–,–,inactive,inactive
O=CNC(N1CCN(C(NC=O)C(Cl)(Cl)Cl)CC1)C(Cl)(Cl)Cl (centres undefined),inactive,inactive,inactive,inactive,inactive,inactive,–,inactive,–,–,–,–,inactive,–
CCOP(=O)(OCC)OP(=O)(OCC)OCC,inactive,inactive,inactive,inactive,inactive,inactive,inactive,–,–,inactive,–,–,inactive,inactive
Nc1cc(Cl)ccc1O,inactive,inactive,inactive,inactive,–,–,–,–,–,inactive,–,–,33.3 µM (active),–
C=C(C)CN(CC)c1c([N+](=O)[O-])cc(C(F)(F)F)cc1[N+](=O)[O-],inactive,inactive,inactive,inactive,inactive,–,inactive,inactive,–,–,inactive,inactive,inactive,–
Nc1cnn(-c2ccccc2)c(=O)c1Cl,inactive,inactive,inactive,inactive,inactive,–,–,–,–,inactive,–,–,inactive,inactive
CCNc1nc(NC(C)C)nc(OC)n1,inactive,inactive,inactive,inactive,–,–,inactive,inactive,–,–,–,–,inactive,inactive
Nc1n[nH]c(N)n1,inactive,inactive,–,inactive,27.8 µM (active),inactive,–,–,–,inactive,–,inactive,–,–
NC(=O)O,inactive,inactive,inactive,inactive,inactive,–,inactive,–,–,inactive,–,–,inactive,inactive
CCCCOP(=O)(O)OCCCC,inactive,inactive,inactive,inactive,–,–,inactive,–,–,–,–,–,inactive,inactive
CC1CN1P(=O)(N1CC1C)N1CC1C (centres undefined),inactive,inactive,inactive,–,inactive,inactive,inactive,–,–,–,–,–,–,inactive
CC(C)CP(=S)(S)CC(C)C,inactive,inactive,inactive,–,3.44 µM (active),inactive,–,–,–,–,inactive,inactive,inactive,–
CCCSP(=S)(OCC)Oc1ccc(Cl)cc1Cl (centres undefined),inactive,inactive,inactive,inactive,inactive,–,inactive,inactive,inactive,inactive,inactive,inactive,inactive,–
N#CC(CCc1ccc(Cl)cc1)(Cn1cncn1)c1ccccc1 (centres undefined),–,inactive,–,–,inactive,21.7 µM (active),34.4 µM (active),34.4 µM (active),–,8.63 µM (active),61.1 µM (active),inactive,30.6 µM (active),24.5 µM (active)
CC(=O)CCc1ccc2c(c1)OCO2,inactive,inactive,inactive,inactive,inactive,inactive,inactive,inactive,inactive,inactive,inactive,inactive,inactive,–
CN1C[C@@H](NS(=O)(=O)N(C)C)C[C@@H]2c3cccc4c3c(cn4C)C[C@H]21,inactive,inactive,inactive,inactive,inactive,–,–,–,–,inactive,–,–,inactive,inactive
CS(=O)(=O)c1cc(C(F)(F)F)ccc1C(=O)c1cnoc1C1CC1,inactive,inactive,inactive,inactive,inactive,inactive,inactive,inactive,–,–,inactive,inactive,inactive,–
Nc1cc2c3c(c1)C(c1ccccc1)=N[C@@H](NC(=O)c1cccnc1)C(=O)N3CC2,inactive,inactive,inactive,inactive,inactive,–,–,–,–,inactive,–,–,inactive,inactive
O=C(Cc1ccccc1)OCc1ccccc1,inactive,20.2 µM (active),inactive,–,–,inactive,inactive,–,–,inactive,inactive,61.6 µM (active),inactive,–
CNC(=O)Oc1cccc(C(C)C)c1,inactive,–,inactive,inactive,–,–,inactive,–,–,–,–,–,inactive,–
CCCCN(CCCCO)N=O,inactive,inactive,inactive,–,–,–,inactive,inactive,–,–,inactive,inactive,–,–
c1cc[c]([Hg][c]2ccccc2)cc1,inactive,17.8 µM (active),inactive,–,–,–,–,–,–,inactive,inactive,8.63 µM (active),–,–
